Test results reported in PubChem BioAssay (NCATS).
Records with an inconclusive call do not appear. A call without a number means that no potency is given here. Activity calls are given as the source filed them. The call rests on the fitted dose curve; in most records, active means well fitted inhibition curve with a large enough effect; inconclusive means small, poorly fitted or top-dose-only effect; inactive means flat fitted curve, though single readings scatter. Bridge positions count the residues as written; N and C are the ends. Square brackets hold non-standard residues; d marks the D form. Side chains are listed from the residue outwards. Peptide text beside a SMILES is read from it. * marks the point of attachment. ξ: configuration not given here. Phg(4-OMe) = COc1ccc([C@H](N)C(=O)O)cc1; d(aIle) = CC[C@H](C)[C@@H](N)C(=O)O; d(aThr) = C[C@@H](O)[C@@H](N)C(=O)O; NMeF = CN[C@@H](Cc1ccccc1)C(=O)O; Isobutyryl = CC(C)C(=O)*; Hexanoyl = CCCCCC(=O)*; ξL = CC(C)CC(N)C(=O)O
Potency means the concentration at half of the fitted maximal effect.

Assay: qHTS for Inflammasome Signaling Inhibitors: IL-1-beta AlphaLISA screen against the NCATS CANVASS Library (AID 1347379);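 further: human THP-1 cells primed with LPS then triggered with ATP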
Conditions: THP-1 LPS/ATP, IL-1B AlphaLISA secretion, 16 h; series mostly up to 57.5 µM
Text: Natural products and their derivatives continue to be wellsprings of nascent therapeutic potential. However, many laboratories have limited resources for biological evaluation, leaving their previously isolated or synthesized compounds largely or completely untested. To address this issue, the Canvass library of natural products was assembled (https://tripod.nih.gov/canvass), in collaboration with academic and industry researchers, for quantitative high-throughput screening (qHTS) across a diverse set of cell-based and biochemical assays. The pure (>85% purity by liquid chromatography/mass spectrometry [LC/MS]) Canvass library of 346 natural products were submitted by 45 academic laboratories and companies around the world. We collected pure natural products to circumvent deconvolution and structure elucidation due to time and resource limitations. The library was formatted into 1536-well plates and evaluated in 50 qHTS (in an 11-pnt concentration series) bioassays with broad scope of disease-relevant mechanisms. The resulting data set from 50 different assays was then systematically analyzed to identify overall trends and specific natural products with interesting biological activities. Reported herein are the results of each individual qHTS and their corresponding assay protocol. A qHTS assay, based on AlphaLISA technology, was developed to screen the NCATS CANVASS library to look for novel inflammasome inhibitors. The assay detects IL-1B using AlphaLISA anti-IL-1B acceptor and donor beads. Human THP-1 cells were incubated with Canvass compound for 1 hr, followed by stimulation with lipopolysaccharide and ATP to induce inflammasome activation. Compounds that inhibit activation is flagged and validated. A decreased emission signal, indicating reduced IL-1B secretion, is the desired outcome for this assay. National Center for Advancing Translational Sciences (NCATS), Rockville, MD National Institute of Health (NIH), Bethesda, Maryland
IL-1-beta qHTS protocol: Three microliters containing 3000 THP-1 cells were dispensed into the wells of solid, white, tissue culture treated Greiner 1,536-well plates. Library compounds and positive control, Glyburide, were pin-transferred (23 nL) by a Kalypsys pin-tool equipped with a 1,536-pin array, resulting in final compound concentration ranges of 2.5 nM to 57.5 uM. After 1 hr of cell culture incubation (37 °C, 5% CO2), 1 microL of 1 microg/mL lipopolysaccharide (250 ng/mL, final) and 5 mM ATP (1.25 mM, final) were added to stimulate the cells. After 16 hr of cell culture incubation with the compounds, 1.5 uL of anti-IL-1B acceptor beads (6 ug/mL, final) and biotinylated antibody (0.6 nM, final) were added to the plate, followed by a 1 hr incubation at ambient temperature. To detect the secreted IL-1B, 1.5 uL of AlphaLISA SA-Donor beads (24 ug/mL, final) were added, followed by 30 min of incubation in the dark at ambient temperature. The AlphaLISA signal was read by a PerkinElmer EnVision plate reader with an ultrasensitive luminescence detector and 1536 Plate HTS AlphaScreen aperture (excitation of 680nm and emission of 615nm).
With CCCc1c2c([nH]c(=O)c1C)C(=O)c1[nH]c(=O)c(C)c(CCC)c1C2=O the Potency was “inactive”.
With CCC(=O)N[C@@H](C[C@H](C)C(Cl)(Cl)Cl)C(=O)N1C(=O)C=C(OC)[C@@H]1C[C@H](C)CCl the Potency was “inactive”.
With C/C=C(/C)c1cc(O)c(C)c2c1Oc1cc(O)cc(C)c1C(=O)O2 the Potency was “inactive”.
For C/C=C/[C@H]1[C@H]2C(=O)c3c(O)c(C)c(O)c(C)c3[C@]1(C(=O)O)C(=O)C=C2C, the Potency was “inactive”.
For CC[C@H](O)CCCCC[C@@H]1NC(=O)[C@H]2CCCCN2C(=O)[C@H]([C@H](C)CC)NC(=O)[C@H](Cc2cn(OC)c3ccccc23)NC1=O, the Potency was “inactive”.
In the case of CC(C)=CCC[C@]12c3cc4c(cc3CC[C@@]1(C)[C@H](C)CC[C@@H]2O)[nH]c1ccccc14, the Potency is reported as “inactive”.
For C[C@@]12C[C@@H](C[C@@H]3C(=O)O[C@@H](c4ccoc4)[C@H](OC(=O)c4ccccc4)[C@@H]31)OC2=O, the Potency was “inactive”.
For C/C=C/C(=O)C1(O)CC2CC(C(=O)O)CC(C)C2C1C1=C2C(=O)NC(=O)C2=C(CCCCC)C(C)O1 (stereo not given), the Potency was 19.3 µM (active).
In the case of C/C1=C/[C@@H](C)[C@H](O)[C@@H](O)/C=C/CC/C=C/C(=O)O[C@@H]1[C@H](C)C(=O)/C=C/CC1CC(=O)NC(=O)C1, the Potency is reported as “inactive”.
For CO[C@H]1[C@@H](OC(=O)/C(C)=C\[C@@H]2O[C@@H]2[C@H]2O[C@H]2C)[C@H](O)[C@H](OCC23C[C@@H]4[C@H](C)CC[C@H]4C4(C=O)CC2C=C(C(C)C)C34C(=O)O)O[C@@H]1C (stereo not given in full), the Potency was “inactive”.
In the case of CC[C@H](C)[C@H]1NC(=O)[C@@H](NC(=O)C(C)C)[C@@H](C)OC(=O)[C@H](COC(=O)CNC(C)=O)NC(=O)[C@@H]([C@@H](C)O)NC(=O)[C@H](Cc2ccccc2)N(C)C(=O)[C@H](c2ccc(OC)cc2)NC1=O (Isobutyryl-T[d(aIle)][Phg(4-OMe)][NMeF][d(aThr)]S([Gly-Ac]); ester 1-C), the Potency is reported as “inactive”.
In the case of C[C@]12CC[C@]3(C1)[C@H](CC2=O)C[C@@H](OC(=O)c1ccccc1)[C@H]1[C@](C)(C(=O)O)CCC[C@@]13C, the Potency is reported as “inactive”.
For C=C1C[C@]23C=CC(=O)[C@@](C)(CCCC(C)C(=O)N[C@@H](CO)C(=O)O)[C@@H]2C[C@@H]1CC3 (stereo not given in full), the Potency was “inactive”.
For CN1CC[C@]23c4ccccc4N[C@H]1[C@]21CCN(C)[C@H]3Nc2ccccc21, the Potency was “inactive”.
For COc1cc2c(cc1OC)[C@@H](c1ccc3c(c1)OCO3)C(C)C(C)C2=O (stereo not given in full), the Potency was “inactive”.
With CC(=O)N[C@H](C)c1nc(/C=C/C=C/C(=O)CC2CC(=O)CC[C@]2(C)O)cs1 (stereo not given in full) the Potency was “inactive”.
In the case of C/C=C1/C2=CCCN3C(=O)O[C@H]([C@H]1O)[C@H]23, the Potency is reported as “inactive”.
In the case of [C-]#[N+][C@@]12C(=O)[C@@H]3[C@@H](O[C@@]4(C(=O)N(C)c5cccc1c54)C3(C)C)C(=O)[C@@]2(C)C=C, the Potency is reported as “inactive”.
In the case of COc1cc2c(c(O)c1O)C(=O)c1c(coc1C)C2=O, the Potency is reported as 24.3 µM (active).
In the case of C=C(C)CC[C@H](Cc1c(O)cc(O)c2c1O[C@H](c1ccc(O)cc1)CC2=O)C(=C)C, the Potency is reported as “inactive”.
In the case of C=C[C@]1(C)CC[C@@H]([C@H](C)C(=O)/C=C/C(C)(C)O)O1, the Potency is reported as “inactive”.
In the case of COc1cc(/C=C/C(=O)OC[C@@H](Cc2ccc(O)c(OC)c2)[C@@H](COC(=O)/C=C/c2ccc(O)c(OC)c2)Cc2ccc(O)c(OC)c2)ccc1O, the Potency is reported as 15.3 µM (active).
With COC(=O)C1=C[C@]23C[C@@H](C)CC[C@@H]2[C@@]2(C)CC[C@@H](C(C)C)[C@@](O)(O3)[C@@H]12 the Potency was “inactive”.
For CC[C@@H](C)[C@H]1NC(=O)C(CC(C)C)NC(=O)[C@@H](CC(C)C)NC(=O)[C@H](Cc2c[nH]c3ccccc23)NC(=O)CNC(=O)[C@@H](CC(N)=O)NC1=O (stereo partly drawn) (cyclo(GW[dL][ξL][dI][dN])), the Potency was “inactive”.
In the case of CC[C@@H](c1cc(OC)c(OC)cc1OC)[C@H](C)[C@@H](/C(C)=C/c1cc(OC)c(OC)cc1OC)c1cc(OC)c(OC)cc1OC, the Potency is reported as “inactive”.
For C=C1CCC2C(C)(C(=O)O)CCC(CC/C(C)=C/C(=O)NC(CCC(N)=O)C(=O)O)[C@@]2(C)C1 (stereo not given in full), the Potency was “inactive”.
For C[C@@]1(CCC(=O)Nc2c(O)ccc(C(=O)O)c2O)C(=O)C=C[C@]23C[C@H]4C[C@H](O[C@@]4(C)C2)C31 (stereo not given in full), the Potency was “inactive”.
In the case of O=C1CCC(=O)N(O)CCCCCNC(=O)CCC(=O)N(O)CCCCCNC(=O)CCC(=O)N(O)CCCCCN1, the Potency is reported as “inactive”.
For CC(C)=CCC/C(C)=C/Cc1cc([C@@H]2CC(=O)c3c(cc(O)c(CC=C(C)C)c3O)O2)ccc1O, the Potency was “inactive”.
In the case of C=C1C(=O)O[C@H]2[C@H]1CCC(C)=C1CC[C@@](C)(O)[C@@H]12, the Potency is reported as 9.68 µM (active).
In the case of C[C@H]1C=C[C@H]2CCCC[C@@H]2[C@H]1C(=O)[C@H]1CC2=C(C(=O)O)CCN2C1=O, the Potency is reported as “inactive”.
With COC(=O)[C@@]1(C)CCC[C@]2(C)c3cc(OC)ccc3CC[C@@H]12 the Potency was “inactive”.
With O=c1cc(-c2ccc(O)cc2)oc2cc(O)c([C@@H]3OC(CO)[C@H](O)[C@@H](O)[C@H]3O)c(O)c12 (stereo not given in full) the Potency was “inactive”.
In the case of CN1CCc2cc3c(c4c2C1(C)C(=O)c1cc(O)ccc1-4)OCO3 (stereo not given), the Potency is reported as “inactive”.
With O=C1CC(c2ccc(O)cc2)Oc2cc(O)cc(O)c21 (stereo not given) the Potency was “inactive”.
In the case of C=C1CC[C@@H](Br)C(C)(C)[C@]12CC=C(C)C(=O)C2, the Potency is reported as “inactive”.
In the case of Cc1cc(O)cc2c1C(=O)c1c(O)cc(O)cc1C2=O, the Potency is reported as “inactive”.
In the case of COc1c(O)cc2c(c1O)C(=O)c1c(coc1C)C2=O, the Potency is reported as “inactive”.
For COc1ccc2[nH]c3c(c2c1)CCN1C[C@H]2C[C@@H](OC(=O)c4cc(OC)c(OC)c(OC)c4)[C@H](OC)[C@@H](OC)[C@H]2C[C@H]31, the Potency was “inactive”.
With CCCCCC(=O)N[C@@H](CC(C)C)C(=O)N[C@H](C=O)CCC(=O)O (Hexanoyl-Leu-Glu-aldehyde) the Potency was “inactive”.
